Experiment [1] in a line: NS1 protein of Zika virus - qHTS assay to identify small molecule inhibitors in human HEK 293 cells (AID 1347053). Further: series mostly up to about 46 µM; nearly all actives have a fitted effect of over 55% in size. The procedure, abridged:
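Readout was TR-FRET using paired anti-NS1 antibodies after 24 h infection of HEK 293 cells with ZIKV MR766 (MOI = 0.5). Compound preceded virus by 1 h; reduced signal reflects lower NS1 expression.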

Experiment [2] has as its target T1, Tyrosine-protein phosphatase non-receptor type substrate 1 (Homo sapiens) + Leukocyte surface antigen CD47 (Homo sapiens) (UniProt P78324+Q08722). As to the kind of experiment: CD47-SIRPalpha protein protein interaction - Alpha assay qHTS validation (AID 1347059).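 Further: bead proximity luminescence from CD47 binding SIRPalpha after compound preincubation with SIRPalpha.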 Further: potency means the concentration at half of the fitted maximal effect. In short, it runs like this: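 In PBS (pH 7.4) with 0.05% IGEPAL CA-630, compound is preincubated with biotin-Avi-SIRPalpha ectodomain before His-CD47 ectodomain and affinity beads are added. Light-protected room-temperature incubations; AlphaScreen readout.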
(In general: Quantitative high-throughput screening tests each substance at several concentrations.)

The target in experiment [3] is Parathyroid hormone/parathyroid hormone-related peptide receptor (Homo sapiens) (UniProt Q03431). The experiment in a line: qHTS for PTHR1 Agonists: Optimization Screen against the NCGC LOPAC library (AID 1347079).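 Further: GloSensor cAMP luminescence in HEK-293 GP2 cells expressing human PTHR1 with IBMX.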 Further: potency means the concentration at half of the fitted maximal effect. In short, it runs like this:
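HEK-293 GP2 cells, PTHR1 + GloSensor cAMP; 3000 cells/well, o/n. Luciferin + IBMX 0.5mM each (stock), 1 hr 37C. Cpd titration, 1 hr 37C. Lum after 15 min RT. Ctrl M-PTH(1-15) top 10uM.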

Experiment [4] concerns the target N-terminal Xaa-Pro-Lys N-methyltransferase 1 (Homo sapiens) (UniProt Q9BV86). As to the kind of experiment: qHTS Assay for Inhibitors of N-terminal methyltransferase 1 (NTMT1): LOPAC validation of the NTMT1 SAHH-coupled ThioGlo3 Assay (AID 1347143).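 Further: SAH from peptide methylation measured as thiol fluorescence via SAHH coupling and ThioGlo3; nearly all actives have a fitted effect of over 70% in size.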 Further: potency means the concentration at half of the fitted maximal effect. In short, it runs like this: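 In this qHTS pilot against the LOPAC set, 125nM NTMT1 met compounds tested at multiple concentrations, and fluorescence was normalized to background.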

Experiment [5] deals with Zika virus NS2B-NS3 protease (unlinked). As to the kind of experiment: Optimization of GU AMC qHTS for Zika virus inhibitors: Unlinked NS2B-NS3 protease assay (AID 1347151). Further: nearly all actives have a fitted effect of over 80% in size. Further: potency means the concentration at half of the fitted maximal effect. The procedure, abridged: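 Percent inhibition is derived from the 15-min change in AMC fluorescence, normalized against no-inhibitor and no-enzyme controls, then fitted to a 4-parameter Hill curve. Aprotinin was the intraplate control.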

For experiment [6], the target named is T1, Tyrosine-protein phosphatase non-receptor type substrate 1 (Homo sapiens) + Leukocyte surface antigen CD47 (Homo sapiens). As to the kind of experiment: CD47-SIRPalpha protein protein interaction - LANCE assay qHTS validation (AID 1347057; active means well fitted curve in the direction sought with a large enough effect in the signal ratio, with a control signal flat, not every such curve was filed as active; the % refers to the signal ratio; further: series mostly up to about 38 µM). In short, it runs like this:
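Inhibition of soluble CD47/SIRPalpha ectodomain association by titrated compounds, measured as 665/615 nm time-resolved FRET ratio after sequential 30 min room-temperature incubations.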
A general note: In TR-FRET formats the signal depends on donor and acceptor labels being close together.

The target is the same in experiment [7]. The experiment in a line: CD47-SIRPalpha protein protein interaction - HTRF assay qHTS validation (AID 1347058; active means well fitted curve in the direction sought with a large enough effect in the signal ratio, not every such curve was filed as active; the % refers to the signal ratio; further: series mostly up to about 38 µM). In short, it runs like this:
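Soluble extracellular domains (6His-CD47, Avi-tag-biotinylated SIRPalpha) in PBS pH 7.4 with 0.05% IGEPAL CA-630. Compounds were preincubated 30 min at RT with CD47 and anti-His-Eu, then SIRPalpha and SAV-XL665 were added. TR-FRET 665/615 ratio.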

The next experiment concerns the target Furin (Homo sapiens) (UniProt P09958). The experiment in a line: Furin counterscreen qHTS for Zika virus inhibitors (AID 1347149). Further: nearly all actives have a fitted effect of over 70% in size. Further: potency means the concentration at half of the fitted maximal effect. The procedure, abridged: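 Counterscreen measures cleavage of 2 microM BOC-RVRR-AMC, below its ~15 microM Km, by 5 nM full-length human furin at pH 7.0 after a 15-min compound preincubation. Inhibition derives from the 15-min fluorescence increase at 37C.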

For experiment [8], the system named is Zika virus NS2B-NS3 protease (unlinked complex). As to the kind of experiment: Confirmatory screen GU AMC qHTS for Zika virus inhibitors (AID 1347153). Further: nearly all actives have a fitted effect of over 70% in size. In short, it runs like this:
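Unlinked NS2B-NS3 complex (25 nM) in 10 mM Tris-HCl pH 8.0, 0.01% Tween 20 preincubated 15 min with compound, then 10 microM Bz-Nle-KRR-AMC (Km 18.3 µM). Fluorescence change over 15 min, normalized, Hill-fitted.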

Records with an inconclusive call do not appear. Activity calls are given as the source filed them. Unless noted, the call rests on the fitted dose curve; in most records, active means well fitted curve in the direction sought with a large enough effect; inconclusive means small, poorly fitted or top-dose-only effect, or another doubt; inactive means no such curve, though single readings can be large; an effect the other way counts as inactive or inconclusive.

T1 sequence (P78324 whole entry, looked up, the tested form may be a part): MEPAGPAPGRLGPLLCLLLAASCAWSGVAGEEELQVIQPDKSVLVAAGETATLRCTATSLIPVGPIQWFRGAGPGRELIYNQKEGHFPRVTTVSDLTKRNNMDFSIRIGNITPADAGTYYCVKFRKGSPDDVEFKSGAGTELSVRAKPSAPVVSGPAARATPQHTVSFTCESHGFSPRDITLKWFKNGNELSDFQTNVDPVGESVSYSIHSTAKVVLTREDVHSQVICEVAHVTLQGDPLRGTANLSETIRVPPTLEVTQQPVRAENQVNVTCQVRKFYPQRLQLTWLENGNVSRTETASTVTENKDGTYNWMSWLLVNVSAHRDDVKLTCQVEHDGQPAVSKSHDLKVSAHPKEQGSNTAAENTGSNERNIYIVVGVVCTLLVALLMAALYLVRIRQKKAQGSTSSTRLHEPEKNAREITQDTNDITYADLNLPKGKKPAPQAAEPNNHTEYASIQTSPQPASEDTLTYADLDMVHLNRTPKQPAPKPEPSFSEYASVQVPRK
T1 sequence (Q08722 whole entry, looked up, the tested form may be a part): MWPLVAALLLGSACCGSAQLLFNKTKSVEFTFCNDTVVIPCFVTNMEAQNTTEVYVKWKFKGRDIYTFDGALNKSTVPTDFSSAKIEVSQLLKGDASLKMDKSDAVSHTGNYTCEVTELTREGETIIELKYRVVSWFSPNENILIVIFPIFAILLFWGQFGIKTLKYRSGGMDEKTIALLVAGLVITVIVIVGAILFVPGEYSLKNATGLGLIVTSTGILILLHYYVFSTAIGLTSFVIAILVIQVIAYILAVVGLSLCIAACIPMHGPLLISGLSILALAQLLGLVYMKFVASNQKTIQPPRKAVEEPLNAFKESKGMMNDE
Sequence of N-terminal Xaa-Pro-Lys N-methyltransferase 1 (Homo sapiens) (Q9BV86 whole entry, looked up): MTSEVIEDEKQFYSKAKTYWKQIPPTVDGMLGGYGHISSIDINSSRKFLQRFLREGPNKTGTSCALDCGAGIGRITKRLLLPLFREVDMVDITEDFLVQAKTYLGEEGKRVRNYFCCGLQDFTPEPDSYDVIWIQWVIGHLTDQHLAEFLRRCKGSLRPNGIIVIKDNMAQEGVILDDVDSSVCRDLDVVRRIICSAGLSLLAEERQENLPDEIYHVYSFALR
Sequence of Parathyroid hormone/parathyroid hormone-related peptide receptor (Homo sapiens) (Q03431 whole entry, looked up): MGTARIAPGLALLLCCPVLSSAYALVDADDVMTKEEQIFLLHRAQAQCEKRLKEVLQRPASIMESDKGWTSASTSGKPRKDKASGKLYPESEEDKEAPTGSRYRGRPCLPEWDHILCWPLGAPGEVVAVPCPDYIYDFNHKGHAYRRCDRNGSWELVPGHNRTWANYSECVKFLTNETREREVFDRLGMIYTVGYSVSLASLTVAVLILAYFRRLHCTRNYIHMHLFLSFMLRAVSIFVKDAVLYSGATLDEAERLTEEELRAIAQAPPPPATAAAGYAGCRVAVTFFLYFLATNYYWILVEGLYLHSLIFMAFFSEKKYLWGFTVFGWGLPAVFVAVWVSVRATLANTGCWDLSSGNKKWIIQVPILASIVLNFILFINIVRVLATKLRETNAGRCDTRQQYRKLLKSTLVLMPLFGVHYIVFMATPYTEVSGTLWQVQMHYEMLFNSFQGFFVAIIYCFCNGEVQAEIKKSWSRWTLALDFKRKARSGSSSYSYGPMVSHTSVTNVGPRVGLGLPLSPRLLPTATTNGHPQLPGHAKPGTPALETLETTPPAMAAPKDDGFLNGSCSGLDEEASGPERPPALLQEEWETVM
Sequence of Furin (Homo sapiens) (P09958 whole entry, looked up): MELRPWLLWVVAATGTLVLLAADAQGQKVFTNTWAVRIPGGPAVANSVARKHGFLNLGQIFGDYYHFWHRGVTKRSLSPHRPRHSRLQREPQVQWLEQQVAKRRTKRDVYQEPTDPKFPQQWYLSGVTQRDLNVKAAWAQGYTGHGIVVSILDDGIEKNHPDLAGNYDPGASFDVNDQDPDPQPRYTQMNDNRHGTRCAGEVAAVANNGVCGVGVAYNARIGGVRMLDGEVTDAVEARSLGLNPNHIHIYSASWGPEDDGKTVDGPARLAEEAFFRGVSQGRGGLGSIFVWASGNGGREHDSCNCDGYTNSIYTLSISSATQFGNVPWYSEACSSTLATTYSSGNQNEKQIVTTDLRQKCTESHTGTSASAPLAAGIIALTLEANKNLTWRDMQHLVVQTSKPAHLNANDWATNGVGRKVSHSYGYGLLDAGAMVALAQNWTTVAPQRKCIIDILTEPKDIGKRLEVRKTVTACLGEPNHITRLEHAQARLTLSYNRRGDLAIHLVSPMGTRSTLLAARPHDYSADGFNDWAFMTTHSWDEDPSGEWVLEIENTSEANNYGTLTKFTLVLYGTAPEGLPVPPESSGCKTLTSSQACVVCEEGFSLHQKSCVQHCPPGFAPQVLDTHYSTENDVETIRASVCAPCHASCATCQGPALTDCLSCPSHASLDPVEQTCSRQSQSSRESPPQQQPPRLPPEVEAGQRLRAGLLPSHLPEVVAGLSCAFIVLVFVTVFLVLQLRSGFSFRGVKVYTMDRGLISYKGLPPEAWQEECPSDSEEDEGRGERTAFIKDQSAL

Take `N=C(N)SCCc1cnc[nH]1`: the Potency result in [1], in [2], in experiment [3], in experiment [4] and in experiment [5] was “inactive” each time.
As to `CCC1(O)CC2CN(CCc3c([nH]c4ccccc34)[C@@](C(=O)OC)(c3cc4c(cc3OC)N(C)C3[C@]45CCN4CC=C[C@@](CC)([C@@H](OC(C)=O)[C@]3(O)C(=O)OC)[C@H]45)C2)C1` (stereo partly specified), in experiment [3], the Potency result is “inactive”.
Regarding `O=C(O)Cc1c[nH]c2ccc(O)cc12`, the Potency entry in experiment [6], in [2] and in experiment [3] was “inactive” in each case. Besides, in [7], the result was inactive. Besides, the Potency in experiment [4] was 56.2 µM (active).
Turning to `NS(=O)(=O)c1cccc2c1c([N+](=O)[O-])cc1nc(O)c(O)nc12`, the Potency result in [1], in experiment [3] and in [5] was “inactive” in each case. For the same compound, in experiment [4], the Potency was 50.1 µM (active).
Take `N#Cc1cc2nc(O)c(O)nc2cc1[N+](=O)[O-]`: the Potency entry in [1], in experiment [3] and in experiment [4] was “inactive” each time.
Regarding `CCCn1c(=O)c2[nH]c(-c3ccc(S(=O)(=O)O)cc3)nc2n(CCC)c1=O`, the Potency entry in experiment [1], in experiment [2], in experiment [3] and in experiment [4] was “inactive” throughout.
For `O=C(O)C1=CC(=C(c2ccc(O)c(C(=O)O)c2)c2ccc(O)c(C(=O)O)c2)C=CC1=O`, the Potency result in [1] and in [3] was “inactive” each time. For the same compound, the Potency in experiment [2] is 0.464 µM (active); in [4] it was 25.1 µM (active).
For `OC1(c2ccc(Cl)cc2)CCN(Cc2c[nH]c3ccccc23)CC1`, the Potency result in [6], in experiment [2], in [3], in experiment [4] and in experiment [5] was “inactive” in each case.
As to `Cc1nc(N=Nc2ccc(S(=O)(=O)O)cc2S(=O)(=O)O)c(COP(=O)(O)O)c(C=O)c1O`, the Potency result (in experiment [1]; in experiment [2]; in experiment [3]; in experiment [4]; with Furin (Homo sapiens); in experiment [5]) was “inactive” throughout.
Take `COc1ccc(NC(=O)c2ccc(-c3ccc(-c4noc(C)n4)cc3C)cc2)cc1N1CCN(C)CC1`: the Potency result in experiment [6], in [3], in experiment [4] and in [5] was “inactive” throughout. The result in [7] was inactive.
On to `CN(C)S(=O)(=O)c1ccc2c(c1)/C(=C/c1cc3c([nH]1)CCCC3)C(=O)N2`, for which the Potency entry in [1], in experiment [2], in experiment [3], in experiment [4] and in [5] was “inactive” each time.
Take `COc1cc(CC(=O)O)ccc1O`: the Potency result in experiment [6], in experiment [2], in [3], in [4] and in [5] was “inactive” throughout. Also, the outcome in [7] was inactive.
On to `O=C(N[C@@H](Cc1ccccc1)C(=O)CCl)OCc1ccccc1`, for which the Potency entry in [6], in [2], in experiment [3] and in [5] was “inactive” each time. For the same compound, the outcome in experiment [7] was inactive.
`CCc1ccc2c(-c3cccc(Cl)c3)nc(=O)n(CC)c2n1`: the Potency result in experiment [1] and in [8] was “inactive” in each case. The Potency is 2.67 µM (active) in experiment [3], 21.5 µM (active) with Furin (Homo sapiens) and 26.7 µM (active) in experiment [5].
For `O=c1cc(-c2ccccc2)[nH]c2nc(Cl)ccc12`, the Potency result in [1] and in [3] was “inactive” in each case. In addition, the results for the Potency in experiment [4] and in experiment [5] were 79.4 µM (active) and 11.9 µM (active), respectively.
Take `CC(O)C(O)[C@H]1CNc2nc(N)[nH]c(=O)c2N1` (stereo partly specified): the Potency result in experiment [1] and in experiment [3] was “inactive” in each case. Further, the Potency is 28.2 µM (active) in experiment [4] and 26.7 µM (active) in experiment [5].
On to `CN1Cc2sccc2C(c2ccc(O)c(O)c2)C1` (stereo unspecified), for which the Potency result in [1], in experiment [2], in experiment [3] and in [5] was “inactive” throughout. The Potency in experiment [4] was 39.8 µM (active).

Values taken from PubChem BioAssay (NCATS).
